Compound activity from PubChem.
The list is not random: actives were taken first. Their share in the collection is about 4.2%.
GDH-TPI counter: counter-screen for M. tuberculosis FBA inhibitors: GDH-TPI coupled enzymes. GDH-TPI coupled enzyme counterscreen, NADH absorbance. inhibition, % at 4.8 µM. hit rate 1.2% among 360,000. AID 588335; in the data active means inhibition above about 30%;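 further: 0% = DMSO wells and 100% = wells lacking the enzyme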
BJeLR lethal: kills HRASV12-expressing BJeLR cells | BJeLR (HRASV12) viability, CellTiter-Glo ATP luminescence, 48 h | inhibition, % (concentration not given with the values) | hit rate 0.17% among 300,000; in the data active means inhibition above about 50%
FBA Mtb inh: inhibits M. tuberculosis FBA enzyme; P9WQA3; purified M. tuberculosis FBA, fluorescence read-out; inhibition, % at 1 µM; hit rate 2.3% among 360,000; in the data active means inhibition above about 27%;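 further: 0% = vehicle and 100% = reference inhibitor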
Target sequence (P9WQA3 whole entry, looked up): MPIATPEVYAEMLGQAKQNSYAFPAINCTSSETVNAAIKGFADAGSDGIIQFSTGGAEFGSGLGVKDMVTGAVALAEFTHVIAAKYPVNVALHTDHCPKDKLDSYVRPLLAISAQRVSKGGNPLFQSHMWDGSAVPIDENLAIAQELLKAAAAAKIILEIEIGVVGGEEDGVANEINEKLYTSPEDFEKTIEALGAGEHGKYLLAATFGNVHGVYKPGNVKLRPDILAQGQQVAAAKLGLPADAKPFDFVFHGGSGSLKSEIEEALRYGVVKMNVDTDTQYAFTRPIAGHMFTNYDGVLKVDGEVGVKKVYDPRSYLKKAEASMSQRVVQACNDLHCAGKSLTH
RecA intein inh: inhibitors of M. tuberculosis RecA intein splicing | cell-free RecA intein splicing, fluorescence | AID 2221 | inhibition, % (no concentration beside the values) | hit rate 0.75% among 290,000; in the data active means inhibition above about 30%;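 further: 0% = vehicle wells and 100% = reference inhibitor control wells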
PrPC surface inh: inhibitors of human cell surface prion protein PrPC; AID 720596; hit rate 0.43% among 370,000; P04156; inhibition, % at 13.8 µM; TR-FRET read-out; in the data active means inhibition above about 24%; further: 0% = median of the test wells and 100% = reference compound wells
The depositor's hits bear a star; i = inactive; . = not tested or not shown; + = active, no number.

SMILES | GDH-TPI counter | BJeLR lethal | FBA Mtb inh | RecA intein inh | PrPC surface inh
O=C(Cn1cc(COc2c(Br)cc(F)cc2Br)nn1)c1ccc(O)cc1 | 15 | . | -2 | . | -3
COc1cccc(C(=O)NNC(=O)Cc2ccc(Cl)cc2)c1 | 4 | -4 | 0 | 0 | -1
COC(=O)C1CN(Cc2cn(CCOC(C)=O)nn2)CCS(=O)(=O)N1Cc1ccccc1 (centres undefined) | . | . | . | . | 8
CCOC(=O)c1c(-c2ccccc2)oc2ccc(OCC)cc12 | 16 | -2 | 23 | 7 | 3
O=c1[nH]c(/C=C\c2ccc(O)cc2)nc(O)c1[N+](=O)[O-] | 41* | 2 | -10 | 0 | -25
O=c1[nH]c(=O)n(Cc2ccccc2)c2nc(-c3cccs3)n(CCO)c12 | . | -4 | . | -8 | 7
O=C(c1cc(-c2cccs2)nc2ccccc12)N1CCN(c2ccccc2)CC1 | 6 | 4 | 3 | 7 | -4
Cc1cccc(/C=N/NC(=O)C(C)Nc2cccc3ccccc23)n1 (centres undefined) | 10 | -4 | -1 | 75* | -15
COC(=O)c1cc2c(s1)-c1ccccc1OC2 | 15 | -11 | + | -24 | -25
O=c1c2ccccc2oc2cc(NCCCn3ccnc3)ccc12 | 23 | -6 | + | -18 | 2
COc1ccccc1-c1oc2ccccc2c1C#CC1(O)CCCCC1 | 0 | . | 24 | . | -3
CN1C2=N[C@H](c3cccc(C(F)(F)F)c3)CC(=O)N2/C(=C\c2ccccc2)[C@H]1c1ccccc1 | . | . | . | . | 12
COc1ccc(-c2oc3ccccc3c(=O)c2OC(C)=O)cc1 | 46* | 4 | + | -23 | 0
CCOC(=O)c1c(N)n(-c2ccc(N)cc2)c2nc3ccccc3nc12 | 25 | -2 | 3 | 2 | -7
C=CCN1C(=O)[C@@H](CC(=O)NCc2ccc(OC)c(OC)c2)[C@]2(C(=O)OC)CCCCC=C12 | . | . | . | . | -2
CCCC1C(C#N)=C(N)Oc2cc(C)n(C)c(=O)c21 (centres undefined) | 9 | -12 | 114* | 0 | -2
CCOC(=O)c1ccc(NC(=O)Nc2ccc(Cl)cn2)cc1 | 2 | 10 | -4 | -1 | 0
CCOC(=O)CNC(=O)CSc1nnc(-c2ccc(C(C)(C)C)cc2)n1-c1ccc(Cl)cc1 | . | . | . | . | 6
O=C(NCc1ccc2c(c1)OCO2)c1ccccc1Cl | 9 | 3 | 0 | -2 | 6
COc1cccc(C(=O)Oc2ccccc2/C=C\C(=O)c2cc3ccccc3o2)c1 | 31* | 11 | -1 | 26 | -11
COc1ccc(/C=C/C(=O)N(c2ccccn2)C2CCCCC2)cc1OC | 83* | -1 | 6 | 0 | 0
c1ccc(CN2CCN(c3ncnc4sccc34)CC2)cc1 | . | . | . | . | 16
CCc1cc(C(=O)COc2ccccc2F)c(O)cc1O | 38* | . | -5 | 7 | 0
O=C(Nc1ccc(S(=O)(=O)N2CCOCC2)cc1)c1ccc([N+](=O)[O-])o1 | 32* | 1 | -1 | -3 | 11
CCNC(=O)N1CCN(c2ccc(N3CCN(C(=O)NCC)[C@@H](C)C3)c(C)c2)[C@@H](C)C1 | . | . | . | . | 1
SMILES | GDH-TPI counter | BJeLR lethal | FBA Mtb inh | RecA intein inh | PrPC surface inh
O=C(Oc1ccccc1/C=C\C(=O)c1cc2ccccc2o1)c1ccccc1 | 7 | 5 | 0 | -2 | -11
COc1ccc(C(=O)C2(C(=O)Nc3cc(C)cc(C)c3)CC(c3ccccc3C(F)(F)F)=NO2)cc1 (centres undefined) | . | . | . | . | 1
O=C(CN1CCN(C2CCCCC2)CC1)Nc1cccc2ccccc12 | 32* | -2 | 2 | -2 | -4
CC(=O)c1cc(-c2ccc(-c3ccccc3)c(F)c2)c(=O)n2c1CCC2 | . | . | . | . | -7
CC(=O)c1cccc(NC(=O)/C(=C/c2ccco2)NC(=O)c2ccco2)c1 | 20 | -5 | -2 | 1 | 0
C/C(=N\Nc1ncnc2sc(C)c(C)c12)c1ccccn1 | 23 | 80* | -3 | -30 | 1
CCOC(=O)c1c(N)n(CCN2CCCCC2)c2nc3ccccc3nc12 | 17 | 8 | 164* | -184 | -7
Cc1ccc2nc3c(cc(C(=O)NC4CCCC4)c(=N)n3C3CCCCC3)c(=O)n2c1 | 14 | -1 | 134* | -396 | -21
Oc1c(CN2CCN(c3ccccc3)CC2)cc(Br)c2cccnc12 | 5 | 77* | 1 | 10 | 0
COCCCNC(=O)C[C@H]1C[C@@]2(C(=O)OC)C(=C[C@H](C(C)C)O[C@@H]2C2CC2)N(CCc2ccc(OC)c(OC)c2)C1=O | . | . | . | . | 2
Cc1ccccc1Cn1cc(COC(=O)NCCc2c[nH]c3ccccc23)nn1 | . | . | . | . | 24
Cc1ccc(NC(=O)c2cc(NC(=O)c3ccccc3C(=O)O)ccc2N2CCCCC2)cc1 | -3 | -4 | -5 | 6 | -2
O=C(CC1S/C(=N/N=C/c2cccs2)NC1=O)Nc1ccc(Cl)cc1 (centres undefined) | 31* | -10 | -3 | 3 | 2
COC(=O)C1=C(C)N(Cc2ccc(C(F)(F)F)cc2)C(=NCc2ccc3c(c2)OCO3)NC1c1cccc(Cl)c1 (centres undefined) | . | . | . | . | -10
Cc1ccccc1N=CC1=C(O)c2ccccc2C1=O | 46* | -1 | -4 | -1 | -5
O=C(N/N=C/c1ccccn1)c1sc2ccccc2c1Cl | 35* | 3 | -7 | 4 | 2
O=c1cc(/C=C/c2ccccc2)oc2ccccc12 | 32* | 8 | 6 | . | -15
COc1ccc(CN2CCN(c3cc(C)nc4c5c(C)cc(C)nc5nn34)CC2)cc1F | 5 | -4 | 125* | -10 | 4
CCCCn1c(O)c(/C=N/NC(=O)c2ccncc2)c(=O)[nH]c1=O | 46* | -3 | 1 | -2 | 0
COC(=O)/C=C1/S/C(=N/N=C/c2ccco2)NC1=O | 21 | -5 | -6 | . | -7
CCS(=O)(=O)NCCc1cc2cc(C)c(C)cc2[nH]c1=O | 31* | . | 4 | . | 6
CSc1nc2nccc(-c3ccc(Oc4ccccc4)cc3)n2n1 | 20 | . | 4 | . | 1
CCOC(=O)CNC(=O)CSc1nc(Cc2cccs2)nc2ccccc12 | 27 | -3 | 1 | 8 | -3
Cc1ccc(Cn2cc(CN(C(C)(C)C)S(=O)(=O)c3ccccc3Br)nn2)cc1 | . | . | . | . | 4
O=S(=O)(N/N=C/c1ccc(N2CCOCC2)cc1)c1ccc(Br)cc1 | 36* | -1 | 1 | 3 | 0
SMILES | GDH-TPI counter | BJeLR lethal | FBA Mtb inh | RecA intein inh | PrPC surface inh
CCOC(=O)CN1N=C(/C=C/c2ccc(OCC)cc2)CCC1=O | 34* | -7 | -6 | -1 | -9
CCCCn1c2nc3ccccc3nc2c2c(=O)n(-c3ccccc3)cnc21 | 9 | 3 | 9 | 1 | -4
COc1cccc(N2CCN(C(=O)CCn3nnc4ccccc43)CC2)c1 | . | . | . | . | 6
CCOc1cccc(/C=N\NC(=O)Cc2cccs2)c1O | . | . | . | . | -8
O=C(CCc1ccccc1-c1ccccc1CCNC(=O)c1cccc(F)c1)NCc1ccccc1 | . | . | . | . | -9
COc1ccccc1-c1c(C)oc2c(CN3CCN(CCO)CC3)c(O)ccc2c1=O | 14 | -7 | 176* | -2 | -2
Cc1ccc(-c2c(C(=O)N/N=C/c3sccc3C)nnn2-c2nonc2N)cc1 | 24 | -9 | -5 | 0 | 2
CCOP(=O)(OCC)c1nc(/C=C/c2ccccc2)oc1NCc1ccccc1 | 37* | 8 | + | -4 | 11
